Read-out in assay [1]: Human Leukocyte Antigen - DR isotype (HLADR), HLA-DRA (gene 3122)
Briefly: BSK_3C_HLADR: BioMAP Diversity Plus: 3C Assay for Human Leukocyte Antigen - DR isotype (HLADR) Biomarker Activity (AID 2283019).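 As to outcome: ELISA of cell-surface HLA-DR on HUVEC 24 h after dosing.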 The settings on record: primary human endothelial cells (HUVEC); actives raise or lower the signal. Put shortly:
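Bidirectional fitting against DMSO was applied to the HLA-DR ELISA signal from human umbilical vein endothelial cells, 24 h post-dose. Cytotoxicity came from parallel SRB total-protein staining; 3C proliferation was counted by SRB at 48 h.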

Read-out in assay [2]: Interleukin-8 (IL8), CXCL8 (gene 3576)
The assay can be described thus: BSK_3C_IL8: BioMAP Diversity Plus: 3C Assay for Interleukin-8 (IL8) Biomarker Activity (AID 2283020). The settings on record: primary human endothelial cells (HUVEC); actives raise or lower the signal. Put shortly: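 Human vascular endothelial cells (umbilical vein) in the 3C system; IL-8 level detected by ELISA at 24 h post-dose, with DMSO as baseline.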

Read-out in assay [3]: Monokine induced gamma interferon (MIG), CXCL9 (gene 4283)
Briefly: BSK_3C_MIG: BioMAP Diversity Plus: 3C Assay for Monokine induced gamma interferon (MIG) Biomarker Activity (AID 2283021). The settings on record: primary human endothelial cells (HUVEC); actives raise or lower the signal. Put shortly: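 After 24 h of treatment, human umbilical vein endothelial cultures (3C system) had their MIG biomarker level determined by ELISA, with DMSO serving as negative control.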

The nature of assay [4]: BSK_3C_SRB: Viability Assessment in the BioMAP Diversity Plus: 3C Assay (AID 2283023).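 Also: fitted both ways against DMSO so a hit may be signal rise or drop.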 The conditions noted are these: primary human endothelial cells (HUVEC). Put shortly: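 Cytotoxicity readout in parallel HUVEC 3C cultures: after 24 h compound exposure, cells fixed with 10% TCA, stained with 0.1% SRB and read at 560 nm. Gain or loss relative to DMSO fitted.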
Read-out in assay [5]: Matrix Metallopeptidase 1 (MMP1), MMP1 (gene 4312)
Briefly: BSK_BE3C_MMP1: BioMAP Diversity Plus: BE3C Assay for Matrix Metallopeptidase 1 (MMP1) Biomarker Activity (AID 2283024). The settings on record: primary human bronchial epithelial cells; actives raise or lower the signal. Put shortly:
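Dose cells, wait 24 h, run MMP1 ELISA; cells are human bronchial epithelial primaries. Both increases and decreases relative to DMSO counted.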

Assay [6] can be described thus: BSK_3C_Vis: BioMAP Diversity Plus: 3C Assay for Morphology Visualization (AID 2283025).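 Also: fitted both ways so gain or loss versus DMSO counts.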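 As to AC50: light microscopy image of cell morphology used as background control.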 The settings on record: primary human endothelial cells (HUVEC). Put shortly: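 Endothelial cells from human umbilical vein were treated with test chemicals for 24 h and inspected by light microscopy for changes in cell conformation.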
Read-out in assay [7]: Pselectin, SELP (gene 6403)
Briefly: BSK_4H_Pselectin: BioMAP Diversity Plus: 4H Assay for Pselectin Biomarker Activity (AID 2283026). The settings on record: primary human endothelial cells (HUVEC); actives raise or lower the signal. A digest of the protocol: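 Human vascular endothelium from umbilical vein; P-selectin measured by ELISA at 24 h post-dose, with cytotoxicity checked by sulforhodamine B total-protein staining in parallel cultures (0.1% SRB after 10% TCA fixation, read at 560 nm).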

A short description of assay [8]: BSK_4H_SRB: Viability Assessment in the BioMAP Diversity Plus: 4H Assay (AID 2283027).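 Also: cells exposed to compound for 24 h before staining.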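 As to AC50: curves fitted both ways versus DMSO so AC50 may be loss or gain.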 The conditions noted are these: primary human endothelial cells (HUVEC). Put shortly: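 Human umbilical vein endothelial cells, 24 h after chemical dosing; total protein measured by 0.1% sulforhodamine B staining after 10% TCA fixation, read at 560 nm. Bidirectional fitting against DMSO.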

Assay [9] in a line: BSK_BE3C_SRB: Viability Assessment in the BioMAP Diversity Plus: BE3C Assay (AID 2283028).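 As to AC50: fitted both ways so AC50 may mark signal gain or loss versus DMSO.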 The conditions noted are these: primary human bronchial epithelial cells. A digest of the protocol: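 Cytotoxicity read-out: SRB (0.1%) staining of TCA-fixed (10%) human lung bronchial epithelial cells, absorbance 560 nm, 24 h post-dosing. Curves fitted both directions relative to DMSO.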

Activity calls are given as the source filed them. The calls were made as follows: active = hit-call score of the fitted dose curve at least 0.9, where 1 is the maximum; inactive = score below 0.9.

This note sets out measurements from PubChem BioAssay (EPA / NIEHS).

The AC50 is the concentration at which the activity in the assay is half-maximal.

As to `Clc1cccc(C(Cl)(Cl)Cl)n1`, the outcome in assay [1], in [2], in assay [3], in assay [4], in assay [5] and in assay [6] was inactive. Besides, the result in assay [7], in assay [8] and in assay [9] was inactive.
On to `O=P(O)(O)CCCl`, for which the outcome in [1], in assay [2], in [3], in assay [4], in [5] and in assay [6] was inactive. In addition, the result in assay [7], in assay [8] and in [9] was inactive.
As for `O=c1n(Cl)c(=O)n(Cl)c(=O)n1Cl`, in assay [1], the AC50 is 3.97 µM (active). Moreover, the result in assay [2], in [3], in assay [4], in [5], in assay [6] and in assay [7] was inactive. Besides, the result in assay [8] and in assay [9] was inactive.
Regarding `CCCC(=NOCC)C1=C(O)CC(CC(C)SCC)CC1=O` (centres undefined), the outcome in [1], in assay [2], in [3], in assay [4], in assay [5] and in assay [7] was inactive. Further, the outcome in assay [8] and in assay [9] was inactive. Also, in [6], the AC50 was 39 µM (active).
Turning to `Nc1c(Cl)c(Cl)nc(C(=O)O)c1Cl`, the result in assay [1], in [2], in [3], in [4], in [5] and in assay [6] was inactive. For the same compound, the outcome in assay [7], in [8] and in [9] was inactive.
As for `CCNC(=O)NC(=O)C(C#N)=NOC`, the outcome in assay [1], in assay [2], in assay [3], in [4], in assay [5] and in assay [6] was inactive. In addition, the outcome in [7], in assay [8] and in assay [9] was inactive.
As to `C=CCOC(=O)C(C)(C)OC(=O)c1cc(-n2c(=O)cc(C(F)(F)F)n(C)c2=O)ccc1Cl`, the AC50 in assay [1] is 14.7 µM (active). Further, the result in [2], in assay [3], in assay [4], in [5], in assay [6] and in [7] was inactive. For the same compound, the result in assay [8] and in assay [9] was inactive.
Take `CCCCC(O)(Cn1cncn1)c1ccc(Cl)cc1Cl` (centres undefined): the AC50 in [1] is 20 µM (active); in [5], 12.8 µM (active); in assay [8], 14.3 µM (active). In addition, the outcome in assay [2], in assay [3], in assay [4], in assay [6], in [7] and in assay [9] was inactive.
Turning to `CC(C)=CC1C(C(=O)OCc2coc(Cc3ccccc3)c2)C1(C)C` (centres undefined), the AC50 in assay [1] was 7.53 µM (active); in assay [2], 9.03 µM (active); in assay [4] it was 13.7 µM (active); in assay [6] it was 9.8 µM (active); in assay [9] it was 10.8 µM (active). Moreover, the result in assay [3], in [5], in assay [7] and in assay [8] was inactive.
With `C=C(C)CN(CC)c1c([N+](=O)[O-])cc(C(F)(F)F)cc1[N+](=O)[O-]`, the outcome in assay [1], in assay [2], in assay [3], in [5], in [7] and in assay [8] was inactive. In addition, the outcome in [9] was inactive. The AC50 in assay [4] was 30 µM (active); in assay [6] it was 20 µM (active).
In the case of `CCSC(=O)N1CCCCCC1`, the result in [1], in assay [2], in assay [3], in assay [4], in assay [5] and in assay [6] was inactive. Further, the result in assay [7], in assay [8] and in assay [9] was inactive.
With `COCC(=O)N(c1c(C)cccc1C)C(C)C(=O)OC` (centres undefined), the result in assay [1], in assay [2], in [3], in assay [4], in assay [5] and in assay [6] was inactive. The outcome in assay [7], in assay [8] and in [9] was inactive.
`CCOP(=O)(OCC)Oc1nc(Cl)c(Cl)cc1Cl`: the concentration at half-maximal activity (AC50) in assay [1] is 24.6 µM (active); in assay [2], 20 µM (active); in assay [4] it was 28.8 µM (active); in assay [6], 16.3 µM (active); in [7], 18.5 µM (active); in [8], 12.4 µM (active). Moreover, the AC50 in assay [9] was 4.23 µM (active). Further, the outcome in assay [3] and in assay [5] was inactive.
Turning to `N#CN=C1SCCN1Cc1ccc(Cl)nc1`, the result in assay [1], in [2], in assay [3], in [4], in assay [5] and in [6] was inactive. Also, the result in [7], in assay [8] and in assay [9] was inactive.
For the compound `O=C(Nc1ccccc1-c1ccc(Cl)cc1)c1cccnc1Cl`, the outcome in [1], in [2], in assay [3], in [4], in assay [5] and in assay [7] was inactive. Besides, the outcome in assay [8] and in assay [9] was inactive. In addition, in [6], the AC50 is 39 µM (active).
With `CCOC(=O)C(C)OC(=O)c1cc(Oc2ccc(C(F)(F)F)cc2Cl)ccc1[N+](=O)[O-]` (centres undefined), the AC50 in [1] is 3.97 µM (active); in [4], 13.3 µM (active); in assay [8], 13.1 µM (active). Also, the outcome in assay [2], in assay [3], in [5], in assay [6], in assay [7] and in [9] was inactive.
